{"source": "ChEMBL document CHEMBL1857833", "about": "“Screening and optimization of specific chemical series against human African Trypanosomiasis (HAT)”", "note": "Where “and” joins values, the source holds several entries; their conditions need not be identical. Identical values can stand only once. The whole screen tested about 4,400 compounds, of which about 390 (8.9%) showed an effect of 50% or more. The entries come from a sample that favours strong results as a whole.", "data": [{"tested_on": "Trypanosoma brucei", "test": "DNDI: Inhibition of Human African Trypanosomiasis, SBRI 427, in vitro at 2 ug.mL-1", "assay_type": "functional", "values": [{"smiles": "COc1ccc(CN/C(=N\\O)c2cccnc2OCc2ccccc2)cc1", "% inhibition": "10%"}, {"smiles": "Cc1cn(Cc2coc(-c3ccc(C(C)(C)C)cc3)n2)c(C)n1", "% inhibition": "58%"}, {"smiles": "CC(C)c1ccc(Oc2ncccc2/C(=N/O)N2CCC=N2)cc1", "% inhibition": "-4%"}, {"smiles": "COc1cc(-c2nc(CN3CCC(Cc4ccccc4)CC3)co2)cc(OC)c1OC", "% inhibition": "6%"}, {"smiles": "CCOc1ccccc1CN/C(=N\\O)c1cccnc1Oc1ccc(OC)cc1", "% inhibition": "98%"}, {"smiles": "Clc1ccc(-c2nc(CNC3C[C@H]4CC[C@@H]3C4)co2)c(Cl)c1", "note": "(stereo not given in full)", "% inhibition": "52%"}, {"smiles": "C=CCc1ccc(Oc2ccc(/C(=N/O)NCc3ccncc3)cn2)c(OC)c1", "% inhibition": "80%"}, {"smiles": "CCOC(=O)C1CCCCN1Cc1coc(-c2ccccc2OCC)n1", "note": "(stereo not given)", "% inhibition": "3%"}, {"smiles": "CC1CCCN1Cc1coc(-c2cccc3ccccc23)n1", "note": "(stereo not given)", "% inhibition": "39%"}, {"smiles": "Cc1cccc(N2CCN(Cc3coc(-c4ccccc4Cl)n3)CC2C)c1", "note": "(stereo not given)", "% inhibition": "-10%"}, {"smiles": "CN(Cc1ccco1)/C(=N\\O)c1cccnc1Oc1ccc(Cl)cc1", "% inhibition": "4%"}, {"smiles": "Clc1ccccc1-c1nc(CN2CCCCCCC2)co1", "% inhibition": "14%"}, {"smiles": "CCN(Cc1coc(-c2ccccc2F)n1)c1ccc(C)cc1", "% inhibition": "-32%"}, {"smiles": "Cc1ccc(Oc2ncccc2/C(=N/O)NC(C)C)c2c1CCC2", "% inhibition": "8%"}, {"smiles": "Cc1ncn(Cc2coc(-c3ccc(Br)cc3)n2)c1C=O", "% inhibition": "10%"}, {"smiles": "COc1ccc(CN/C(=N\\O)c2ccc(Oc3ccc(Cl)cc3)nc2)cc1", "% inhibition": "6%"}, {"smiles": "N#CCCN(Cc1coc(-c2ccc(Cl)cc2Cl)n1)CC1CCCO1", "note": "(stereo not given)", "% inhibition": "9%"}, {"smiles": "COc1ccc(Oc2nc(C)ccc2/C(=N/O)N2CCCc3ccccc32)cc1", "% inhibition": "11%"}, {"smiles": "Cc1ccccc1-c1nc(CN(C)Cc2ccccc2)co1", "% inhibition": "-2%"}, {"smiles": "COCC(C)N/C(=N\\O)c1ccc(Oc2cc(Cl)ccc2Cl)nc1", "note": "(stereo not given)", "% inhibition": "23%"}, {"smiles": "CN(C)CCN(Cc1ccccc1)Cc1coc(-c2ccc(Br)cc2)n1", "% inhibition": "23%"}, {"smiles": "Cc1cc(C)cc(Oc2ccc(/C(=N/O)NC3CCCCC3)cn2)c1", "% inhibition": "99%"}, {"smiles": "Cc1cccc(N2CCN(Cc3coc(-c4ccc(O)cc4)n3)CC2)c1C", "% inhibition": "3%"}, {"smiles": "Fc1cccc(-c2nc(CNCc3ccc(OC(F)(F)F)cc3)co2)c1", "% inhibition": "7%"}, {"smiles": "COc1ccc(Oc2nc(C)ccc2/C(=N/O)N(C)Cc2cccnc2)cc1", "% inhibition": "-3%"}, {"smiles": "Cc1ccc(Oc2ncccc2/C(=N/O)NCc2ccncc2)c2c1CCC2", "% inhibition": "8%"}, {"smiles": "Cc1cccc(Oc2ncccc2/C(=N/O)N2CCC=N2)c1C", "% inhibition": "2%"}, {"smiles": "Cc1ccc(Oc2cc(/C(=N/O)NCC(C)(C)C)ccn2)c(C)c1", "% inhibition": "96%"}, {"smiles": "N/C(=N\\O)c1ccc(Oc2ccc(Cl)cc2)nc1", "% inhibition": "15%"}, {"smiles": "CN(Cc1coc(-c2cccc(F)c2)n1)Cc1cccc2ccccc12", "% inhibition": "-3%"}, {"smiles": "O/N=C(\\NCC1CCCCC1)c1ccc(Oc2ccc3ccccc3c2)nc1", "% inhibition": "6%"}, {"smiles": "Cc1ccc(-c2nc(CN(c3ccccc3)C(C)C)co2)cc1", "% inhibition": "23%"}, {"smiles": "CCOc1ccccc1-c1nc(CN2CCN(c3cccc(OC)c3)CC2)co1", "% inhibition": "-3%"}, {"smiles": "Cc1ccc(-c2nc(CN3CCC(N4CCCCC4)CC3)co2)cc1", "% inhibition": "3%"}, {"smiles": "COCCN/C(=N\\O)c1ccnc(Oc2ccc(C)cc2C)c1", "% inhibition": "6%"}, {"smiles": "COC(=O)C1CCN(/C(=N\\O)c2ccc(C)nc2Oc2ccc3ccccc3c2)CC1", "% inhibition": "19%"}, {"smiles": "CCOc1ccccc1-c1nc(CN[C@H](C)c2ccc(C)cc2)co1", "% inhibition": "10%"}, {"smiles": "CCOc1ccccc1-c1nc(CN(C)CC(C)C)co1", "% inhibition": "3%"}, {"smiles": "COc1cc(-c2nc(CN3CCN(c4cc(C)nc5ccccc45)CC3)co2)cc(OC)c1OC", "% inhibition": "10%"}, {"smiles": "O/N=C(\\NC1CCCCC1)c1ccc(Oc2c(F)c(F)cc(F)c2F)nc1", "% inhibition": "100%"}, {"smiles": "c1ccc2c(CNCc3coc(-c4cccc5ccccc45)n3)cccc2c1", "% inhibition": "14%"}, {"smiles": "Cc1ccc(Oc2ncccc2/C(N)=N/O)c2c1CCC2", "% inhibition": "9%"}, {"smiles": "COc1ccc(Oc2ncccc2/C(=N/O)NCC2CC2)cc1", "% inhibition": "99%"}, {"smiles": "Cc1ccc(Oc2cc(/C(=N/O)NC3CCCC3)ccn2)c2c1CCC2", "% inhibition": "11%"}, {"smiles": "O/N=C(\\Nc1ccccc1)c1cccnc1Oc1ccc2ccccc2c1", "% inhibition": "14%"}, {"smiles": "O/N=C(\\NC1CCc2ccccc21)c1ccc(Oc2ccc3oc4ccccc4c3c2)nc1", "note": "(stereo not given)", "% inhibition": "19%"}, {"smiles": "CC1CCc2ccccc2N1/C(=N\\O)c1cccnc1OCC(C)(C)C", "note": "(stereo not given)", "% inhibition": "84%"}, {"smiles": "O/N=C(/c1ccc(Oc2ccc(Cl)cc2)nc1)n1ccnc1", "% inhibition": "0%"}, {"smiles": "CCC(CC)N/C(=N\\O)c1ccc(C)nc1Oc1cccc(F)c1", "% inhibition": "88%"}, {"smiles": "Cc1cc(C)n(/C(=N\\O)c2ccc(Oc3ccc(Cl)cc3)nc2)n1", "% inhibition": "-5%"}, {"smiles": "COCCN/C(=N\\O)c1cccnc1Oc1cccc(C(F)(F)F)c1", "% inhibition": "1%"}, {"smiles": "CCOc1ccccc1-c1nc(CN2CCCCC2)co1", "% inhibition": "-1%"}, {"smiles": "CCOc1ccccc1-c1nc(CN2CCCCCC2)co1", "% inhibition": "7%"}, {"smiles": "N/C(=N\\O)c1ccc(Oc2ccc3ccccc3c2)nc1", "% inhibition": "12%"}, {"smiles": "CCOc1cccc(-c2nc(CNc3ccccc3C)co2)c1", "% inhibition": "20%"}, {"smiles": "CC(C)COc1ncccc1/C(=N/O)NCc1c(F)cccc1F", "% inhibition": "-9%"}, {"smiles": "CCN(CC)CCCC(C)NCc1coc(-c2ccccc2Cl)n1", "note": "(stereo not given)", "% inhibition": "94%"}, {"smiles": "CCCCCCC(C)NCc1coc(-c2cccc(C)c2)n1", "note": "(stereo not given)", "% inhibition": "0%"}, {"smiles": "c1ccc(CN2CCC(NCc3coc(-c4cccc5ccccc45)n3)C2)cc1", "note": "(stereo not given)", "% inhibition": "14%"}, {"smiles": "CC(C)COc1ncccc1/C(=N/O)NC1CCCC1", "% inhibition": "97%"}, {"smiles": "Brc1ccc(-c2nc(CNCc3ccccn3)co2)cc1", "% inhibition": "-9%"}, {"smiles": "O/N=C(\\NCC1CCCCC1)c1ccnc(Oc2cccc3c2CCCC3)c1", "% inhibition": "96%"}, {"smiles": "CC(NCc1coc(-c2ccccc2Br)n1)c1cccc2ccccc12", "note": "(stereo not given)", "% inhibition": "9% and -3%"}, {"smiles": "Cc1cc(Oc2ccc(/C(=N/O)N3CC(C)CC(C)C3)cn2)cc(C(C)C)c1", "note": "(stereo not given)", "% inhibition": "4%"}, {"smiles": "C=CCc1ccc(Oc2nc(C)ccc2/C(=N/O)NCc2ccc(OC)cc2)c(OC)c1", "% inhibition": "22%"}, {"smiles": "Cc1ccc(/C(=N/O)NCC2CCCCC2)c(Oc2ccc3ccccc3c2)n1", "% inhibition": "18%"}, {"smiles": "COc1ccc(Oc2ncccc2/C(=N/O)NCc2ccccn2)cc1", "% inhibition": "2%"}, {"smiles": "O/N=C(\\NCc1cccs1)c1ccc(Oc2cccc3c2CCCC3)nc1", "% inhibition": "4%"}, {"smiles": "Cc1ccc(/C(=N/O)NC2CC(C)CC(C)(C)C2)c(Oc2ccc(F)c(F)c2)n1", "note": "(stereo not given)", "% inhibition": "11%"}, {"smiles": "Fc1cccc(-c2nc(CNC3C[C@H]4CC[C@@H]3C4)co2)c1", "note": "(stereo not given in full)", "% inhibition": "-5%"}, {"smiles": "CCC(C)(C)N/C(=N\\O)c1ccc(Oc2cccc3ccccc23)nc1", "% inhibition": "95%"}, {"smiles": "COCCN(Cc1coc(-c2ccccc2C)n1)C(C)(C)C", "% inhibition": "2%"}, {"smiles": "COc1ccc(CNCc2coc(-c3ccc(F)cc3)n2)cc1", "% inhibition": "-33%"}, {"smiles": "CC1CCN(/C(=N\\O)c2ccc(Oc3c(F)c(F)cc(F)c3F)nc2)CC1", "% inhibition": "9%"}, {"smiles": "FC(F)(F)c1ccc(-c2nc(CNc3cc[nH]n3)co2)cc1", "% inhibition": "40%"}, {"smiles": "Cc1cccc(Oc2ncccc2/C(=N/O)NCc2cccs2)c1C", "% inhibition": "3%"}, {"smiles": "COc1ccc(-c2nc(CNCCc3ccc(C)cc3)co2)cc1", "% inhibition": "-3%"}, {"smiles": "Cc1ccc(/C(=N/O)NCc2cc(F)cc(F)c2)c(OCc2cccc(F)c2)n1", "% inhibition": "-12%"}, {"smiles": "COc1cccc(-c2nc(CN3CCCCCCC3)co2)c1", "% inhibition": "31%"}, {"smiles": "COc1ccc(-c2nc(CN3CCN(c4cccc(C(F)(F)F)c4)CC3)co2)cc1", "% inhibition": "-13%"}, {"smiles": "CCOc1cccc(-c2nc(CN(CCC#N)C3CCCCC3)co2)c1", "% inhibition": "18%"}, {"smiles": "COc1ccc(Oc2ncccc2/C(=N/O)NCc2ccco2)cc1", "% inhibition": "-14%"}, {"smiles": "C=CCc1ccc(Oc2cc(/C(=N/O)NCc3ccncc3)ccn2)c(OC)c1", "% inhibition": "23%"}, {"smiles": "CCCN(CC1CC1)/C(=N\\O)c1cccnc1Oc1ccccc1SC", "% inhibition": "30%"}, {"smiles": "CCOc1ccc(Oc2cc(/C(=N/O)NC3CCC(C)CC3)ccn2)cc1", "note": "(stereo not given)", "% inhibition": "25%"}, {"smiles": "c1ccc2c(-c3nc(CNCCCn4ccnc4)co3)cccc2c1", "% inhibition": "54%"}, {"smiles": "C[C@H]1C(NCc2coc(-c3cccc(F)c3)n2)C[C@@H]2C[C@H]1C2(C)C", "note": "(stereo not given in full)", "% inhibition": "99%"}, {"smiles": "O/N=C(\\NCC1CCCO1)c1ccc(Oc2c(F)c(F)cc(F)c2F)nc1", "note": "(stereo not given)", "% inhibition": "25%"}, {"smiles": "O/N=C(\\NC1CCc2ccccc21)c1ccc(Oc2c(F)c(F)cc(F)c2F)nc1", "note": "(stereo not given)", "% inhibition": "19%"}, {"smiles": "O/N=C(\\NCC1CCCCC1)c1ccc(Oc2cc(Cl)ccc2Cl)nc1", "% inhibition": "76%"}, {"smiles": "c1ccc2c(-c3nc(CNCCCN4CCOCC4)co3)cccc2c1", "% inhibition": "30%"}, {"smiles": "Cc1ccccc1-c1nc(CN(CCN(C)C)Cc2ccccc2)co1", "% inhibition": "54%"}, {"smiles": "O/N=C(\\NCC1CCCCC1)c1ccc(Oc2ccc(F)cc2)nc1", "% inhibition": "28%"}, {"smiles": "O/N=C(\\NCC1CCCCC1)c1cccnc1Oc1c(F)cccc1F", "% inhibition": "99%"}, {"smiles": "O/N=C(\\NCc1cccnc1)c1ccnc(Oc2cc(Cl)ccc2Cl)c1", "% inhibition": "17%"}, {"smiles": "c1csc(-c2nc(CNC3CCc4ccccc43)co2)c1", "note": "(stereo not given)", "% inhibition": "-11%"}, {"smiles": "CN(C)CCN(C)Cc1coc(-c2ccc(O)cc2)n1", "% inhibition": "7%"}, {"smiles": "COc1ccc(Oc2cc(/C(=N/O)NC3CC(C)CC(C)(C)C3)ccn2)cc1", "note": "(stereo not given)", "% inhibition": "14%"}, {"smiles": "O/N=C(/c1ccc(Oc2cccc3cccnc23)nc1)N1CCC2CCCCC2C1", "note": "(stereo not given)", "% inhibition": "58%"}, {"smiles": "CCCCCCC(C)NCc1coc(-c2ccc(O)cc2)n1", "note": "(stereo not given)", "% inhibition": "52%"}, {"smiles": "Cc1cccc(Oc2nc(C)ccc2/C(=N/O)NCC(C)C)c1", "% inhibition": "94%"}, {"smiles": "CN(/C(=N\\O)c1ccnc(Oc2cc(Cl)ccc2Cl)c1)C1CCCCC1", "% inhibition": "16%"}, {"smiles": "CCOc1ccccc1CN/C(=N\\O)c1cccnc1Oc1ccc(C(C)C)cc1", "% inhibition": "99%"}, {"smiles": "CCOc1ccc(Oc2cc(/C(=N/O)N3CCC4CCCCC4C3)ccn2)cc1", "note": "(stereo not given)", "% inhibition": "16%"}, {"smiles": "CCC(CC)N/C(=N\\O)c1ccc(C)nc1Oc1cccc(C(C)C)c1", "% inhibition": "6%"}]}]}
